Reference: the supplement of paper PMC7156485
± gives the standard deviation of the averaged measurements.

Key:
Details in all cases: concentration: 10 µM; 24 h
HCC1569 [1] = assay: cell number relative to DMSO (% of DMSO); higher = more cells (less growth inhibition / toxicity)
How it was run: (§1)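 H1.0 nuclear intensity or cell number is stated as percent of the plate control, based on the median of replicates, and HCC1569 values were smoothed for positional effects. These came from HCC1569 and TDF cells treated with compounds at 10 µM for 24 h at 37 °C in triplicate, then fixed in 3.7% formaldehyde and stained with a rabbit anti-H1.0 antibody, an AlexaFluor 647 secondary and DAPI.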

TDF [2] = assay: as above
How it was run: as §1

TDF [3] = assay: H1.0 immunofluorescence intensity relative to DMSO (% of DMSO); higher = stronger H1.0 induction, active = 120 or more
How it was run: as §1

HCC1569 [4] = assay: H1.0 immunofluorescence intensity relative to DMSO (% of DMSO); higher = stronger H1.0 induction, active = 140 or more
How it was run: as §1
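Throughout, for H1.0 immunofluorescence intensity relative to DMSO: TDF is a line of transformed human dermal fibroblasts of mesenchymal origin.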
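Throughout, for cell number relative to DMSO: TDF denotes transformed human dermal fibroblasts of mesenchymal origin.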

| SMILES | cell number (HCC1569 [1]) | cell number (TDF [2]) | H1.0 immunofluorescence intensity (TDF [3]) | H1.0 immunofluorescence intensity (HCC1569 [4]) |
| --- | --- | --- | --- | --- |
| Cc1cccc(C=Cc2ccccc2)n1 | 101 | 104 | 96.7 (inactive) | 100 (inactive) |
| CCCCCCCCCCCCCCCC(=O)NCCc1ccc(O)c(O)c1 [Palmitoyl dopamine] | 92.7 | 101 | 101 (inactive) | 105 (inactive) |
| C[N+]1(C)CCCC1C(=O)[O-].Cl (stereo unspecified) | 96.1 | 115 | 95.9 (inactive) | 109 (inactive) |
| CCCCCCCCC=CCCCCCCCC(=O)O [Oleic Acid] | 105 | 103 | 91.8 (inactive) | 87.8 (inactive) |
| O=C([O-])c1cc(=O)c2c(OCC(O)COc3cccc4oc(C(=O)[O-])cc(=O)c34)cccc2o1.[Na+].[Na+] [Disodium Cromoglycate] | 98.4 | 98.3 | 90.6 (inactive) | 103 (inactive) |
| CCC1OC(=O)C(C)C(OC2CC(C)(OC)C(O)C(C)O2)C(C)C(OC2OC(C)CC(N(C)C)C2O)C(C)(O)CC(C)CN(C)C(C)C(O)C1(C)O (stereo unspecified) [Azithromycin] | 106 | 109 | 91.2 (inactive) | 105 (inactive) |
| CC1=NS(=O)(=O)c2cc(Cl)ccc2N1 [Diazoxide] | 101.1 ± 0.59 | 111 ± 7.2 | 101 (inactive) | 101 (inactive) |
| CCN1C(=O)C=CC1=O [N-Ethylmaleimide] | 102 ± 5.4 | 97.2 ± 4.9 | 96.6 (inactive) | 91.7 (inactive) |
| O=C(c1ccc(OCCN2CCCCC2)cc1)c1c(-c2ccc(O)cc2)sc2cc(O)ccc12 [Raloxifene] | 95.5 | 105 | 102 (inactive) | 127 (inactive) |
